Reference: PubChem BioAssay
The source made the active and inactive calls.

Key:
[1] = small molecules captured by biotinylated probe aFSTL3 – biochemical, small-molecule microarray, fluorescence 635/667, stem cell growth factor project, primary screen (AID 1064); settings: higher = more signal;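 also: measures binding of the biotinylated anti-FSTL3 antibody to printed compounds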
[2] = binders from COS7 lysate, DM2A8 probe, primary screen, torsin A project, cell lysate, small-molecule microarray, fluorescence 635/667 (AID 1065); settings: higher = more signal, COS7 lysate expressing mutant human TOR1A
[3] = small molecules captured by biotinylated probe aFGF2 – biochemical, small-molecule microarray, fluorescence 635/667, stem cell growth factor project, primary screen (AID 1067); settings: higher = more signal;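 also: measures binding of biotinylated aFGF2 protein to printed compounds on slides; z-score merges feature fluorescence and signal-to-noise across triplicate slides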
[4] = small molecules captured by biotinylated probe aFGF10 – biochemical, small-molecule microarray, fluorescence 635/667, stem cell growth factor project, primary screen (AID 1071); settings: higher = more signal;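 also: score merges 667 nm spot intensity and signal to noise from triplicate slides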
[5] = target: Neurogenic locus notch homolog protein 2 (Homo sapiens) (UniProt Q04721); assay: small molecules binding Notch2 protein – biochemical, small-molecule microarray, 635 nm fluorescence, stem cell growth factors, primary screen (AID 1073); settings: higher = more signal
Chain of Neurogenic locus notch homolog protein 2 (Homo sapiens) (Q04721 whole entry, looked up, canonical isoform): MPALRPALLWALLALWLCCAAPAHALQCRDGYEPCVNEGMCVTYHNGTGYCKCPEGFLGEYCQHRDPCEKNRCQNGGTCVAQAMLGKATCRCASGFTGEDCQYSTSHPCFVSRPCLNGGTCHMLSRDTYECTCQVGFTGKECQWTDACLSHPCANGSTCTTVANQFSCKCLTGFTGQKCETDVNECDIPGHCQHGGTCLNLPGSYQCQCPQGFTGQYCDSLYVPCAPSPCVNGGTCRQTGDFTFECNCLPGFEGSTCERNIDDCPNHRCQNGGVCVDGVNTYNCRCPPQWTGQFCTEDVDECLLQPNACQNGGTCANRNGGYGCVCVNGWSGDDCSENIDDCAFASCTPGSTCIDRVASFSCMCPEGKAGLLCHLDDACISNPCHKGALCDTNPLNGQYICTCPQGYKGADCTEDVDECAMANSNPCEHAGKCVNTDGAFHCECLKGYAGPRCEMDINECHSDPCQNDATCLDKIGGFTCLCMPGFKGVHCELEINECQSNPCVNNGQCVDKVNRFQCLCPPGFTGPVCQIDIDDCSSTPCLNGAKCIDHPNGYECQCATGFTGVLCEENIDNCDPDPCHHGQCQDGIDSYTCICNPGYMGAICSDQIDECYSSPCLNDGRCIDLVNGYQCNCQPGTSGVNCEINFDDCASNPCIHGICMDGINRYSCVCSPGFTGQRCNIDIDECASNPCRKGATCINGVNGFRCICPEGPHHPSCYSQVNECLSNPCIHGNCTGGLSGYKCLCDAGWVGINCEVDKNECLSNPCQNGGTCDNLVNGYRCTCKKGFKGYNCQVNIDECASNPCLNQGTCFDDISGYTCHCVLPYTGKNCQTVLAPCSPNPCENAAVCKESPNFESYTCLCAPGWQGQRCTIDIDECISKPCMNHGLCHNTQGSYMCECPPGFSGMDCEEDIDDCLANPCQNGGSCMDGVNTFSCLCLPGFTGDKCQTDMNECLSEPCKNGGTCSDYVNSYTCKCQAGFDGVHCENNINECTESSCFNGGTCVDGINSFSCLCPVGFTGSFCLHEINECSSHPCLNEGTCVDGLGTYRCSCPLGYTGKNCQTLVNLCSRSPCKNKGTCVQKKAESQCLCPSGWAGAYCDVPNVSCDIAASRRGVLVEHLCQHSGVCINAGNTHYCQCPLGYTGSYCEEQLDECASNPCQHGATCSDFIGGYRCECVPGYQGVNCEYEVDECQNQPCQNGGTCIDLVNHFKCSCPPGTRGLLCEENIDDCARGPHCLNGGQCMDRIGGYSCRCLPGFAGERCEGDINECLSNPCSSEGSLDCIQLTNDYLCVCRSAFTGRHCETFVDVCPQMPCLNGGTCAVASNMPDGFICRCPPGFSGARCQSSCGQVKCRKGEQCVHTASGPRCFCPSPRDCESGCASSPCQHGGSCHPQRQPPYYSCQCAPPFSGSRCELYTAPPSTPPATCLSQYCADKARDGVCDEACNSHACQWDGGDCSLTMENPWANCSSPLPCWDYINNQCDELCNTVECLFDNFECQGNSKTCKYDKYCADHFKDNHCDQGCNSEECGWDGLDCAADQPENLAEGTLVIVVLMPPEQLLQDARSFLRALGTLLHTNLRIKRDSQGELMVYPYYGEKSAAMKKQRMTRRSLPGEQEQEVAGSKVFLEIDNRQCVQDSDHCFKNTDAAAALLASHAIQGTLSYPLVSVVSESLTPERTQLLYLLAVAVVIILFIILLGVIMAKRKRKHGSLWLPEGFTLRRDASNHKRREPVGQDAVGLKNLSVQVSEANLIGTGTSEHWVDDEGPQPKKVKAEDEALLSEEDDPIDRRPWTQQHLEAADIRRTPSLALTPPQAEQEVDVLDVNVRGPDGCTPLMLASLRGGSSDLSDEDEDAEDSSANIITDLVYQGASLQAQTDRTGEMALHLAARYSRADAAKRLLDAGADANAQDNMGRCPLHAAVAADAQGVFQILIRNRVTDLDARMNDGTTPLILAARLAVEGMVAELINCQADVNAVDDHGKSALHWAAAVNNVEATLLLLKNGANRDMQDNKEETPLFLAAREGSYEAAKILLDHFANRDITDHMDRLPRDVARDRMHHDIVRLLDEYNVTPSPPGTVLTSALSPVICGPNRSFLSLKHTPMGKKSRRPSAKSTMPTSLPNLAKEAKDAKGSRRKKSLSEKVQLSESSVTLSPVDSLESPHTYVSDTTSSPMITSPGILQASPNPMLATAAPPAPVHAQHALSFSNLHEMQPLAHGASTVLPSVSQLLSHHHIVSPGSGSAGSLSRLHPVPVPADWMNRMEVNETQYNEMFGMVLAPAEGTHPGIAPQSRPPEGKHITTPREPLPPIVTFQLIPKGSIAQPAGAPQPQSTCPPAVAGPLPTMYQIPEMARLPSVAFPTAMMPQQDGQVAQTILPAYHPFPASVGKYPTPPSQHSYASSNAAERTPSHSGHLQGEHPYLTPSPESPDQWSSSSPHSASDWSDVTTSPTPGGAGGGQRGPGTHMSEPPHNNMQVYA

[6] = target: Pro-neuregulin-1, membrane-bound isoform (Homo sapiens) (UniProt Q02297); assay: small molecules binding neuregulin-1 protein – biochemical, small-molecule microarray, fluorescence 635/667, psychiatric disease protein project, primary screen (AID 1075); settings: NRG1 binding, 635 nm fluorescence, higher = more signal;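 also: score combines 667 nm spot fluorescence with signal to noise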
Chain of Pro-neuregulin-1, membrane-bound isoform (Homo sapiens) (Q02297 whole entry, looked up, the tested form may be a part, canonical isoform): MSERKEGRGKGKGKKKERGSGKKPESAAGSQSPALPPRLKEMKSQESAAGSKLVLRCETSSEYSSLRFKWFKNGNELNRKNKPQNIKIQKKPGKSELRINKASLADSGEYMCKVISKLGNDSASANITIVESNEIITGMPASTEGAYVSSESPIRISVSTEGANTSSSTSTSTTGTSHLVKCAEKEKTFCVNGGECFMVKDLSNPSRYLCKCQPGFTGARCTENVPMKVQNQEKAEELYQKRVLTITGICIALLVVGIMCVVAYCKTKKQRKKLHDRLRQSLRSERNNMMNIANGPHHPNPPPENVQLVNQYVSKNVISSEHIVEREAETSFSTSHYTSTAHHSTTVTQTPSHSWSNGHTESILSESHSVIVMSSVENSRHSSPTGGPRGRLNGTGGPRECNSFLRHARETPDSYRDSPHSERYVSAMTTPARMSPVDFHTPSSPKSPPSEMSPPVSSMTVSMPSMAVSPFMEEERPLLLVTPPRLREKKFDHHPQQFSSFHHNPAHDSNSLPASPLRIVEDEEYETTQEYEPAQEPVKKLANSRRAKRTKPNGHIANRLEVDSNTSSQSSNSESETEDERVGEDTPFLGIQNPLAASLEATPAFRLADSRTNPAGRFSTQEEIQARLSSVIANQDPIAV

[7] = test system: Neuregulin-1 EGF-like domain; assay: small molecules binding NRG1 EGF domain – biochemical, small-molecule microarray, 635 nm fluorescence, primary screen (AID 1081); settings: higher = more signal;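 also: binding of the protein to compounds printed on small-molecule microarray slides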
[8] = FRG1 expression reporter modulators in myotubes – cell-based, C2C12 myotubes, firefly/Renilla luciferase, luminescence, FRG1 inhibition for FSHD, primary screen (AID 1084); settings: FRG1 promoter luciferase, higher = more signal, called active from +8 up or from −8 down
[9] = small molecules captured by biotinylated probe aFST – biochemical, small-molecule microarray, fluorescence 635/667, stem cell growth factor project, primary screen (AID 1086); settings: higher = more signal;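 also: score merges 667 nm fluorescence with signal-to-noise of each printed compound spot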
[10] = binders of probe aHhip on microarray, primary screen, stem cell growth factor project, biochemical, small-molecule microarray, fluorescence 635/667 (AID 1087); settings: higher = more signal;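 also: score merges spot fluorescence at 667nm with spot signal to noise ratio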
[11] = test system: PRMT1 (protein arginine N-methyltransferase 1); assay: small molecules binding arginine methyltransferase PRMT1 – biochemical, small-molecule microarray, 635 nm fluorescence, primary screen (AID 1088); settings: higher = more signal;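 also: binding of Prmt1 protein to compounds spotted on small-molecule microarray slides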
[12] = growth effects on S. cerevisiae YJM789 – YJM789 clinical isolate, OD600, 24 h, basal, primary screen (AID 1089); settings: higher = more signal, called active from +8 up or from −8 down;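 also: growth of clinical yeast isolate S. cerevisiae YJM 789 seeded 1000 cells per well; test concentration not given here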
[13] = S. pombe growth modifiers, basal conditions – strain 972, OD600, 24 h, no modulator, primary screen (AID 1090);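 also: basal condition with compound alone and no growth modifier present; test concentration not given here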; settings: S. pombe 972 growth, higher = more signal, called active from +8 up or from −8 down
[14] = budding yeast growth modifiers under rapamycin – strain BY4716, OD600, 96 h, primary screen (AID 1091); also: test concentration not given here; settings: S. cerevisiae BY4716 + rapamycin, higher = more signal, called active from +8 up or from −8 down
[15] = target: Torsin-1A-interacting protein 2 (Homo sapiens) (UniProt Q8NFQ8); assay: small molecules binding lysate-expressed LULL1 – cell lysate, human LULL1 lysate, 635/667 nm fluorescence, primary screen (AID 1092); settings: small-molecule microarray, hLULL1 lysate binding, 635 nm fluorescence; higher = more signal;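 also: probe is lysate of COS7 cells overexpressing human LULL1; score merges per-feature 667 nm fluorescence with signal-to-noise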
Chain of Torsin-1A-interacting protein 2 (Homo sapiens) (Q8NFQ8 whole entry, looked up): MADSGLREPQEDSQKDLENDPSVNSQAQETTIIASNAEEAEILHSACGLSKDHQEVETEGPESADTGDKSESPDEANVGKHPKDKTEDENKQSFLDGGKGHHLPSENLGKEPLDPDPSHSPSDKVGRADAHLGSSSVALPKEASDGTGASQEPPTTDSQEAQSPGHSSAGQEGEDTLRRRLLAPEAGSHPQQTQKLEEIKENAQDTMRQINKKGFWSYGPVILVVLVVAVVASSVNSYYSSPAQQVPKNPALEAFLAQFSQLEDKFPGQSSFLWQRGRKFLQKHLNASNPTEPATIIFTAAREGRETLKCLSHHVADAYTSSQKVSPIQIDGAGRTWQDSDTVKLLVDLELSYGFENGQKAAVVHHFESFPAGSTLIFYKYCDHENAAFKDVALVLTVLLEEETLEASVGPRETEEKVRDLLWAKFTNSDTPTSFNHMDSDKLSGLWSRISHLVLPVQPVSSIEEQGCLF

[16] = optical density change of DRC41 E. coli – strain DRC41, OD650, 24 h, E. coli filamentation project, primary screen (AID 1093);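 also: MC1000 strain lacking acrAB efflux and sulA so SOS filamentation is blocked; test concentration not given here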; settings: E. coli DRC41 growth, higher = more signal, called active from +8 up or from −8 down
[17] = probe aLefty2 binding to arrayed compounds – biochemical, biotinylated probe, 635/667 nm fluorescence, primary screen (AID 1094); settings: small-molecule microarray, higher = more signal;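 also: score merges spot fluorescence near 667 nm with spot signal-to-noise ratio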
[18] = test system: Noggin (protein binding on small-molecule microarray); assay: small molecules binding Noggin protein – biochemical, 635/667 nm fluorescence, primary screen (AID 1095); settings: 635 nm fluorescence, higher = more signal;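 also: score merges 667 nm feature fluorescence with signal to noise over triplicate slides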
[19] = target: Neurogenic locus notch homolog protein 3 (Homo sapiens) (UniProt Q9UM47); assay: small molecules binding NOTCH3 protein – biochemical, 635/667 nm fluorescence, primary screen (AID 1096); settings: small-molecule microarray, 635 nm fluorescence, higher = more signal
[20] = probe aEGFR binding to arrayed compounds – biochemical, biotinylated probe, 635/667 nm fluorescence, primary screen (AID 1097); settings: small-molecule microarray, higher = more signal;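 also: probe is a biotinylated anti-EGFR antibody binding compounds printed on slides; score combines fluorescence near 667 nm and signal to noise of each spot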

## CO[C@H]1O[C@H](CO)[C@@H](OC(=O)Nc2ccc(C(F)(F)F)cc2)[C@H](OC(=O)Nc2ccccc2-c2ccccc2)[C@@H]1OC(=O)Nc1ccccc1-c1ccccc1
[1]
  composite z-score: 0.433
[2]
  composite z-score: 1.65
[3]
  composite z-score: -0.0262
[4]
  composite z-score: 0.94
[5]
  composite z-score: 1.56
[6]
  composite z-score: 1.77
[7]
  composite z-score: 1.29
[8]
  z-score: -0.228 (inactive)
[9]
  composite z-score: 1.32
[10]
  composite z-score: -0.146
[11]
  composite z-score: 1.54
[12]
  z-score: 0.94 (inactive)
[13]
  z-score: 1.25 (inactive)
[14]
  z-score: 4.92 (inactive)
[15]
  composite z-score: 2.4
[16]
  z-score: 0.193 (inactive)
[17]
  composite z-score: 0.33
[18]
  composite z-score: 1.32
[19]
  composite z-score: 1.02
[20]
  composite z-score: 0.0752

## COCCOC(=O)N1C(=O)[C@@]2(c3cc(C#CCC(C(=O)OC)C(=O)OC)ccc31)[C@H](C(=O)N1CCCCCCC1)[C@H]1C(=O)O[C@H](c3ccccc3)[C@H](c3ccccc3)N1[C@@H]2c1ccccc1OCCO
[1]
  composite z-score: 3.92
[2]
  composite z-score: 1.8
[3]
  composite z-score: 0.825
[4]
  composite z-score: 0.481
[5]
  composite z-score: 1.39
[6]
  composite z-score: 0.811
[7]
  composite z-score: 1.12
[8]
  z-score: 0.158 (inactive)
[9]
  composite z-score: 3.34
[10]
  composite z-score: 2.72
[11]
  composite z-score: 1.56
[12]
  z-score: 0.917 (inactive)
[13]
  z-score: -1.08 (inactive)
[14]
  z-score: 3.51 (inactive)
[15]
  composite z-score: 2.88
[16]
  z-score: 0.858 (inactive)
[17]
  composite z-score: 1.82
[18]
  composite z-score: 1.82
[19]
  composite z-score: 1.14
[20]
  composite z-score: 1.06

## C=C(C(=O)CC[C@@H](OC(C)=O)c1cccc(OCCO)c1)C(C)C
[1]
  composite z-score: -0.0377
[2]
  composite z-score: 0.108
[3]
  composite z-score: -0.0996
[4]
  composite z-score: 0.365
[5]
  composite z-score: -0.768
[6]
  composite z-score: 1.92
[7]
  composite z-score: 0.568
[8]
  z-score: 0.44 (inactive)
[9]
  composite z-score: -0.337
[10]
  composite z-score: -0.0672
[11]
  composite z-score: 0.745
[12]
  z-score: 1.55 (inactive)
[13]
  z-score: -0.464 (inactive)
[14]
  z-score: 0.339 (inactive)
[15]
  composite z-score: 1.62
[16]
  z-score: 0.351 (inactive)
[17]
  composite z-score: -0.186
[18]
  composite z-score: -0.0056
[19]
  composite z-score: 0.507
[20]
  composite z-score: -0.207

## O=C1C2C=CC(C(O)c3cccc(O)c3)N(Nc3ccccc3F)C2C(=O)N1c1ccccc1 (stereo not given)
[1]
  composite z-score: 0.0355
[2]
  composite z-score: 0.74
[3]
  composite z-score: -0.0005
[4]
  composite z-score: -0.0284
[5]
  composite z-score: 0.0745
[6]
  composite z-score: 0.445
[7]
  composite z-score: 0.218
[8]
  z-score: 2.18 (inactive)
[9]
  composite z-score: 0.725
[10]
  composite z-score: -0.437
[11]
  composite z-score: 0.788
[12]
  z-score: -25 (active)
[13]
  z-score: -8.06 (active)
[14]
  z-score: -1.5 (inactive)
[15]
  composite z-score: 1.88
[16]
  z-score: 1.94 (inactive)
[17]
  composite z-score: -0.192
[18]
  composite z-score: -0.171
[19]
  composite z-score: 0.552
[20]
  composite z-score: -0.13

## CN(C)CCCC[C@@H]1NC(=O)[C@H]2C[C@@H](C(=O)O)[C@@H](c3cccc(OCCO)c3)N2C1=O
[1]
  composite z-score: 0.794
[2]
  composite z-score: 1.13
[3]
  composite z-score: -0.0238
[4]
  composite z-score: 0.105
[5]
  composite z-score: 0.146
[6]
  composite z-score: 0.212
[7]
  composite z-score: 1.44
[8]
  z-score: 6.56 (inactive)
[9]
  composite z-score: 0.547
[10]
  composite z-score: 0.0374
[11]
  composite z-score: 1.4
[12]
  z-score: -0.733 (inactive)
[13]
  z-score: -1.36 (inactive)
[14]
  z-score: 0.102 (inactive)
[15]
  composite z-score: 2.1
[16]
  z-score: 0.579 (inactive)
[17]
  composite z-score: 0.495
[18]
  composite z-score: 1.19
[19]
  composite z-score: 0.87
[20]
  composite z-score: 0.169

## CC(=O)NCCCC[C@@H]1NC(=O)[C@H]2C[C@@H](C(=O)NCCCCCC[N+](C)(C)C)[C@@H](c3ccc(O)cc3)N2C1=O
[1]
  composite z-score: -0.383
[2]
  composite z-score: 0.808
[3]
  composite z-score: -0.144
[4]
  composite z-score: -0.351
[5]
  composite z-score: -0.181
[6]
  composite z-score: 1.35
[7]
  composite z-score: 1.41
[8]
  z-score: 5.36 (inactive)
[9]
  composite z-score: -0.18
[10]
  composite z-score: -0.199
[11]
  composite z-score: 1.55
[12]
  z-score: -0.509 (inactive)
[13]
  z-score: 0.555 (inactive)
[14]
  z-score: -0.489 (inactive)
[15]
  composite z-score: 3.04
[16]
  z-score: 0.478 (inactive)
[17]
  composite z-score: -0.0206
[18]
  composite z-score: 1.46
[19]
  composite z-score: 0.702
[20]
  composite z-score: -0.125

## COc1cccc(C[C@H]2C[C@@H](CO[Si](C(C)C)(C(C)C)C(C)C)N3C(=O)[C@@]4(C(C)=O)O[C@@]23[C@@H]2C(=O)N(C)C(=O)[C@@H]24)c1
[1]
  composite z-score: -0.43
[2]
  composite z-score: 0.199
[3]
  composite z-score: -0.0697
[4]
  composite z-score: 0.933
[5]
  composite z-score: 1.16
[6]
  composite z-score: 1.01
[7]
  composite z-score: 0.93
[8]
  z-score: -1.14 (inactive)
[9]
  composite z-score: 0.307
[10]
  composite z-score: 0.113
[11]
  composite z-score: 1.56
[12]
  z-score: 0.368 (inactive)
[13]
  z-score: 0.827 (inactive)
[14]
  z-score: 1.6 (inactive)
[15]
  composite z-score: 0.189
[16]
  z-score: -0.929 (inactive)
[17]
  composite z-score: -0.105
[18]
  composite z-score: 0.456
[19]
  composite z-score: 1.16
[20]
  composite z-score: 0.127

## C=CCC(OC(C)=O)[C@@H]1[C@@H](N(Cc2ccc(-c3ccccc3)cc2)C(=O)c2cccc3ccccc23)c2cc(OCCCO)ccc2N1C(=O)c1ccc2ccccc2c1 (stereo not given in full)
[1]
  composite z-score: -0.254
[2]
  composite z-score: -0.0509
[3]
  composite z-score: -0.0973
[4]
  composite z-score: 0.246
[5]
  composite z-score: 0.045
[6]
  composite z-score: -0.179
[7]
  composite z-score: -0.172
[8]
  z-score: -0.891 (inactive)
[9]
  composite z-score: 0.277
[10]
  composite z-score: -0.0672
[11]
  composite z-score: 0.189
[12]
  z-score: -0.521 (inactive)
[13]
  z-score: -0.328 (inactive)
[14]
  z-score: -0.569 (inactive)
[15]
  composite z-score: 0.813
[16]
  z-score: -0.584 (inactive)
[17]
  composite z-score: 0.0802
[18]
  composite z-score: -0.106
[19]
  composite z-score: -0.0403
[20]
  composite z-score: -0.136

## C=CCNC(=O)[C@@H]1[C@H]2C(=O)O[C@H](c3ccccc3)[C@H](c3ccccc3)N2[C@H](c2ccccc2OCCO)[C@@]12C(=O)N(C(=O)OCCOC)c1ccc(C#CCCO)cc12
[1]
  composite z-score: -0.0812
[2]
  composite z-score: 0.693
[3]
  composite z-score: 0.0645
[4]
  composite z-score: 1.05
[5]
  composite z-score: 0.742
[6]
  composite z-score: 1.2
[7]
  composite z-score: 1.21
[8]
  z-score: 0.0106 (inactive)
[9]
  composite z-score: -0.66
[10]
  composite z-score: 0.277
[11]
  composite z-score: 1.55
[12]
  z-score: 0.656 (inactive)
[13]
  z-score: 0.619 (inactive)
[14]
  z-score: 3.69 (inactive)
[15]
  composite z-score: 2.88
[16]
  z-score: -0.625 (inactive)
[17]
  composite z-score: -0.135
[18]
  composite z-score: 0.96
[19]
  composite z-score: 1.08
[20]
  composite z-score: 0.038

## C=C(CC1([C@@H](NP(=O)(c2ccccc2)c2ccccc2)[C@H]2C[C@@H]2CCN(C(=O)OCC)S(=O)(=O)c2ccc(C)cc2)CC1)c1ccccc1
[1]
  composite z-score: 0.0862
[2]
  composite z-score: -0.163
[3]
  composite z-score: 0.226
[4]
  composite z-score: 0.821
[5]
  composite z-score: 1.67
[6]
  composite z-score: 1.38
[7]
  composite z-score: 1.12
[8]
  z-score: 0.894 (inactive)
[9]
  composite z-score: 1.5
[10]
  composite z-score: 0.128
[11]
  composite z-score: -0.362
[12]
  z-score: 0.585 (inactive)
[13]
  z-score: 0.722 (inactive)
[14]
  z-score: 3.51 (inactive)
[15]
  composite z-score: 2.98
[16]
  z-score: -0.926 (inactive)
[17]
  composite z-score: 0.502
[18]
  composite z-score: 0.229
[19]
  composite z-score: 1.02
[20]
  composite z-score: 0.104
